L3MBTL1 inh: qHTS Assay for the Inhibitors of L3MBTL1; Lethal(3)malignant brain tumor-like protein 1 (Homo sapiens), Q9Y468; AlphaScreen L3MBTL1–H3K9me1 peptide binding; Potency, µM (top dose mostly 57.1 µM), for inactives: at the highest dose activity, negative = inhibition, most hits filed as inhibitors; 230,000 compounds, 0.66% hits; AID 485360, 2010; further: on the % scale 0 is the no-effect control and ±100 the full control effect; nearly all actives have a fitted effect of over 60% in size
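First, the protein-peptide complex forms for 30 min at room temperature (L3MBTL1 50 nM, biotinylated H3K9me1 peptide 75 nM). Next, compounds are pin-transferred and incubated 30 min. Finally, AlphaScreen beads are added and read after 30 min.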
G9a block: qHTS Assay for Inhibitors of Histone Lysine Methyltransferase G9a | AID 504332, 2011 | Histone-lysine N-methyltransferase EHMT2 (Homo sapiens), Q96KQ7 | 350,000 compounds, 8.8% hits | Potency, µM (top dose mostly 102 µM), without a hit: at the highest dose activity, negative = inhibition, usual class: inhibitors | G9a H3K9 monomethylation, AlphaScreen, 2 h; further: on the % scale 0 is the no-effect control and ±100 the full control effect; nearly all actives have a fitted effect of over 75% in size
Target sequence (Q96KQ7 913-1193 limits assumed): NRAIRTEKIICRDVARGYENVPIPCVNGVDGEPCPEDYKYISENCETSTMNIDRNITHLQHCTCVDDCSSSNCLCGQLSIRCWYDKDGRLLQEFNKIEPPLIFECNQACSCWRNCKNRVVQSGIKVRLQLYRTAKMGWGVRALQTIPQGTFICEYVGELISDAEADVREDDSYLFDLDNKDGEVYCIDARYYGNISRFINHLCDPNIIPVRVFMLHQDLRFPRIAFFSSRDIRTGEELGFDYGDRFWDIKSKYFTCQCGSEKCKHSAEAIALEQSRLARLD
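Chemiluminescent proximity detection of H3K9 monomethylation, read after 10 min bead incubation in the dark. Reaction: 20 nM G9a, 500 nM biotin-H3K9 peptide, 20 uM SAM cofactor, 2 h, room temperature, following 15 min enzyme-compound preincubation.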
JMJD2A Tudor: qHTS Assay for Inhibitors of JMJD2A-Tudor Domain; Lysine-specific demethylase 4A (Homo sapiens), O75164; AlphaScreen JMJD2A-Tudor / H3K4me3 peptide binding; 390,000 compounds, 4.4% hits; Potency, µM (titrated, usually from 114 µM), without a hit: at the highest dose activity change, negative = inhibition, hits mostly inhibitors; further: on the % scale 0 is the no-effect control and ±100 the full control effect; nearly all actives have a fitted effect of over 50% in size
HP1b chromo inh: HTS for Inhibitors of HP1-beta Chromodomain Interactions with Methylated Histone Tails | Chromobox protein homolog 1 (Homo sapiens), P83916 | AlphaScreen HP1-beta / biotin-H3K9me3 peptide binding | Potency, µM (highest dose often 114 µM), without a hit: at the top dose activity change, negative = inhibition, usual class: inhibitors | 390,000 compounds, 0.56% hits; further: nearly all actives have a fitted effect of over 70% in size
Target sequence (P83916 whole entry, looked up): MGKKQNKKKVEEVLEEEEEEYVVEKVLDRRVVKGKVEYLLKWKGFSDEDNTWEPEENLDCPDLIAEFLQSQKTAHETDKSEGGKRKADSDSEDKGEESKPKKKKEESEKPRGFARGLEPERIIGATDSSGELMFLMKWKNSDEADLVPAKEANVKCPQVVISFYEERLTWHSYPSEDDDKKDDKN
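AlphaScreen: HP1-beta (50 nM) preformed 30 min with biotin-H3(1-18)K9me3 peptide (50 nM) in PBS pH 7.4, 0.01% Tween-20. Compound added for 30 min at RT, then streptavidin donor/nickel chelate acceptor beads (10 ug/mL) for 30 min.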
BAZ2B inh: qHTS Assay for Inhibitors of BAZ2B; Potency, µM (titrated, usually from 114 µM), for the others: at the highest dose activity change, negative = inhibition, actives largely listed as inhibitors; AID 504333, 2011; 360,000 compounds, 4.4% hits; Bromodomain adjacent to zinc finger domain protein 2B (Homo sapiens), Q9UIF8; AlphaScreen BAZ2B-H3K14Ac peptide displacement; further: on the % scale 0 is the no-effect control and ±100 the full control effect; nearly all actives have a fitted effect of over 60% in size
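Compounds, titrated to a top concentration of 110 uM, were incubated 30 min at room temperature with preformed BAZ2B/acetyl-K14 H3 peptide complex (50 nM each). Proximity signal was measured by AlphaScreen after 20 min with beads.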
Sfp inh: qHTS Assay for Inhibitors of Bacillus subtilis Sfp phosphopantetheinyl transferase (PPTase) | Biochemical Sfp PPTase activity, qHTS | 310,000 compounds, 3.5% hits | 4'-phosphopantetheinyl transferase ffp (Bacillus subtilis), Q9F4F7 | Potency, µM, for inactives: largest response in the series, negative = inhibition, most hits filed as inhibitors;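 further: the enzyme is Sfp with the accession as filed and its product quenches rhodamine fluorescence; 0% = enzyme reaction without inhibitor and -100% = no enzyme wells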
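Fluorescence-quenching assay with 15 nM Sfp, 5 uM rhodamine-CoA and 12.5 uM BHQ-2-labelled ybbR peptide in pH 7.6 Hepes/MgCl2 buffer. Enzyme was pre-incubated with compound for 15 min at room temperature. Rate was taken from the 30-min fluorescence change (525/598 nm).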
Active calls of the source: *; ? = inconclusive; / = no result shown; ! = not confirmed by another sample; [ ] = another dose, or the depositor's remark. Rows were chosen to be rich in hits. Some 12% of all compounds tested hit in one or more screens of this group. The call rests on the fitted dose curve; in most records, active means well fitted curve in the direction sought with a large enough effect; inconclusive means small, poorly fitted or top-dose-only effect, or another doubt; inactive means no such curve, though single readings can be large; an effect the other way counts as inactive or inconclusive. Potency means the concentration at half of the fitted maximal effect.

SMILES	L3MBTL1 inh	G9a block	JMJD2A Tudor	HP1b chromo inh	BAZ2B inh	Sfp inh
COc1ccc(NC(=O)c2oc3ccccc3c2NC(=O)Cc2cccs2)c(OC)c1	/	45%[59 µM]	-14%	68%	-6%	/
O=[N+]([O-])c1cc(C(F)(F)F)ccc1NCCc1c[nH]c2ccccc12	?	?	22µM*	?	11µM*	20%
CC[C@H](C)[C@H](NC(=O)[C@H](C)NC(=O)CNC(=O)[C@H](CCCCN)NC(=O)[C@H](CC(N)=O)NC(=O)[C@H](CO)NC(=O)CN)C(=O)N[C@H](C(=O)NCC(=O)N[C@@H](CC(C)C)C(=O)N[C@@H](CCSC)C(=O)O)[C@@H](C)CC	/	/	/	/	/	2%
COc1ccc(N(C(=O)c2ccccc2C)S(=O)(=O)c2ccc3c(c2)n(C)c(=O)n3C)cc1	/	7%[59 µM]	-10%	22%	0%[57.1 µM]	/
COC1(C(F)(F)F)NC(=O)N(c2ccc(F)cc2)C1=O (configuration not stated)	/	4%[59 µM]	-15%	12%	-21%	/
Cc1ccc(SCCOCCN2CC(C)OC(C)C2)cc1 (configuration not stated)	/	?	-9%	20%	10%	11%
COc1ccc(O[C@H]2C=C[C@@H](c3ccccc3)O[C@@H]2CO/N=C(\C)CCN2CCCCc3nc(C)c(C)cc32)cc1	-11%	40µM*	/	/	?	-11%
C/C(CCCO)=N/Nc1ccc([N+](=O)[O-])cc1[N+](=O)[O-]	-1%	-2%	-25%	3%	?	-5%
S=c1[nH]nc(Cn2cnc3ccccc32)n1-c1ccccc1Cl	21%	/	50µM*	41%	20%	89µM*
N#Cc1cnn(-c2ccccc2)c1N	2%	13%[59 µM]	-3%	7%	/	-10%
COc1ccc(OC)c(CNc2ccc(F)c(Cl)c2)c1	/	50µM*	?	-4%	?	3%
Cc1nc2nc(SCC(=O)c3cccc([N+](=O)[O-])c3)[nH]c2cc1Br	-3%	?	-22%	3%	-3%	3%
Cc1cc(C)cc(NS(=O)(=O)c2ccc3c(c2)NC(=O)C(C)S3)c1 (configuration not stated)	/	?	-4%	13%	-19%	/
CCCn1c(SCC(=O)C(C)(C)C)nc2ccccc21	10%	35µM*	6%	46%	-15%	56µM*
CCOC(=O)N1CCc2c(sc(NC(=O)c3ccc(Cl)s3)c2C(N)=O)C1	-22%	28µM*	/	/	-31%	50µM*
Cc1cc(Cl)cc(C)c1OCCCCCn1ccnc1	-5%	?	?	20%	32µM*	10%
N#Cc1ccccc1Cn1c(=O)n(-c2cccc(C(F)(F)F)c2)c(=O)c2sccc21	/	-2%[59 µM]	4%	45%	2%	/
CN(C)CCN=Cc1c(O)n(Cc2ccccc2)c(=O)c2ccccc12	/	56µM*	-22%	-6%	-32%	-1%
CC(OC(=O)CCc1nc2ccccc2[nH]c1=O)C(=O)c1ccccc1 (configuration not stated)	/	79µM*	5%	30%	11%	9%
Nc1c(C(=O)O)nnn1Cc1ccccc1	/	?	-23%	6%	-30%	-4%
Cc1cc(CNCCN(C)C)c(C)n1-c1cc(S(=O)(=O)N2CCOCC2)ccc1N1CCCC1	/	/	8.9µM*	-14%	/	/
CCCC(=O)Nc1cccc(-c2cn3c(C)csc3n2)c1	/	-5%[59 µM]	-18%	21%[57 µM]	-13%	/
C/C(=N\NC(=O)c1ccccn1)c1ccc(Cl)cc1	-11%	/	-23%	30%	?	89µM*
Cn1c(SCCCC(=O)c2ccc(F)cc2)nnc1-c1ccncc1	6%	7%[2.33 µM]	-16%	24%	15%	-3%
COc1ccc2nc(C)cc(N/N=C/c3ccccc3)c2c1	1%	-11%[12.7 µM]	?	-2%	-2%	/
SMILES	L3MBTL1 inh	G9a block	JMJD2A Tudor	HP1b chromo inh	BAZ2B inh	Sfp inh
O=C(NC(=S)Nc1cccc2ncccc12)c1cccs1	-11%	50µM*	-4%	26%	-32%	45µM*
CCc1c(C)sc(NC(=O)c2cc(C3CC3)on2)c1C#N	0%	45µM*	0%	-1%	10%	0%
CC1NC(=O)NC1CCCCCC(=O)NCCc1ccccc1 (configuration not stated)	1.4µM*	?	3.5µM*	?	0.89µM*	-4%
CCOC(=O)c1csc(NC(=O)c2cccs2)n1	/	18%	-6%	19%[57 µM]	-12%[57.1 µM]	19%
CCN1CCN(c2ncc3c(n2)CCN(CC(C)C)C3)CC1	/	?	-28%	21%	?	/
CNC(=O)Nc1cccc(-c2ccnc(C)n2)c1	9%	/	19%	24%	-2%	2%
COC(=O)[C@@]1(Cc2ccc(F)cc2)[C@H]2c3cc(C(=O)N(C)C)n(Cc4ccc(OC)c(OC)c4)c3C[C@H]2CN1C(=O)c1ccccc1	-8%	50µM*	?	-14%	?	-15%
Cc1ccc(/C=C/C(=O)NCc2cccs2)o1	-8%	13µM*	?	?	?	10µM*
CCOC(=O)CSc1nc(N)c(C(=O)Nc2ccc(N(C)C)cc2)s1	-18%	16µM*	40µM*	?	50µM*	-8%
CC1CCCCN1Cc1c(O)ccc2c(=O)c(-c3ccc(Cl)cc3)coc12 (configuration not stated)	/	9%	79µM*!	29%	-3%	12%
C[C@H](NC(=O)c1ccccc1Cl)C(=O)NCc1cccs1	/	45µM*	-14%	42%	-19%	11%
CC(C(=O)O)C(=O)O	-4%	10µM*	79µM*	-18%	-4%	/
Cn1c(/C=C/c2ccccc2)nc2ccccc21	43%	5%	33%	53%	14%	10%
CCOC(=O)c1cccc(NC(=O)c2cc3cc4ccc(C)cc4nc3o2)c1	/	15%[59 µM]	-6%	25%	/	/
CCc1ccc(-n2nc3cc(C)c(N)cc3n2)cc1	8%	1.1µM*	89µM*	-2%	32µM*	56µM*
CCOc1ccc(CCNC(=O)Cn2ncc3c([nH]c4ccccc43)c2=O)cc1OCC	/	10%[59 µM]	-11%	22%	4%	/
O=C(NCCc1ccccc1)c1ccc2c(c1)N(Cc1ccc(Cl)cc1)C(=O)c1ccccc1S2(=O)=O	/	-6%[59 µM]	-11%	38%	-15%	/
CCOC(=O)c1c(-c2ccccc2)csc1NC(=O)C(C)NCc1ccco1 (configuration not stated)	-10%	25µM*	?	28µM*	50µM*	?
COc1cc2c(cc1OC)C(CSc1ccccc1C(=O)O)=NC(C)(C)C2	-7%	?	?	-1%	79µM*	2%
